Shown is part of a subset that was picked to be rich in hits.
ROC1-CUL1 inh – human ROC1-CUL1 E3 ligase inhibition; AID 1347404; hit rate 0.6% among 140,000; P62877+Q13616; inhibition, % at 10 µM; in vitro K48 di-Ub FRET, acceptor:donor ratio, 45 min; in the data active means inhibition above about 25%
Target sequence (P62877 whole entry, looked up): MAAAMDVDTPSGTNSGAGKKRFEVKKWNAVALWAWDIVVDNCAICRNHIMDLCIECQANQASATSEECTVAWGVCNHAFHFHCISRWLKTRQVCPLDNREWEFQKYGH
Target sequence (Q13616 whole entry, looked up): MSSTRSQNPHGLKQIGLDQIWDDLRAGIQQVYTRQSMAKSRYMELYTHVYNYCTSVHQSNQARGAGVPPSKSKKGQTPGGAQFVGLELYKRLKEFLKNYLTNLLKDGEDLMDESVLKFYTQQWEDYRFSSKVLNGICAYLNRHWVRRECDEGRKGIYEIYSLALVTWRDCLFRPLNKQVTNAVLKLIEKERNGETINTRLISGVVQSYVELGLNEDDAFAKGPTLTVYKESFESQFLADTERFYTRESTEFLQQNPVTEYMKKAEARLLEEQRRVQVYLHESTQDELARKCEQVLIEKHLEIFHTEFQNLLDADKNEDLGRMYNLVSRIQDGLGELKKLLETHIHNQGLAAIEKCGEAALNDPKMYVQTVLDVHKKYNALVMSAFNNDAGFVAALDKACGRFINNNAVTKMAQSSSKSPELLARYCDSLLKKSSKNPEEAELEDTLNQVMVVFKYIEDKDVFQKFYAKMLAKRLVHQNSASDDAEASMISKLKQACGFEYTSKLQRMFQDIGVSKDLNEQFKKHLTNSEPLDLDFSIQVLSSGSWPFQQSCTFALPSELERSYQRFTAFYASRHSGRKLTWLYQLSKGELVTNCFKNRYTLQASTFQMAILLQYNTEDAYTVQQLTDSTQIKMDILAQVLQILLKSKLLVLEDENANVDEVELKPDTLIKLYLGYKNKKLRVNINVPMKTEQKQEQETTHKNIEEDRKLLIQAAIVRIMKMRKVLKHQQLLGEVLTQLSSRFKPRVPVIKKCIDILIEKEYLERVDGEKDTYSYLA
Of the large screens only hits and unclear results are named; the others gave an inactive call.

O=C(CCCN1CCN(c2cccc(C(F)(F)F)c2)CC1)c1cc(=O)c2ccccc2[nH]1	none
O=C1NC(=S)N(c2ccccc2)C(=O)/C1=C/c1ccc(Sc2ccc(Cl)cc2)s1	ROC1-CUL1 inh 33
CCCc1nn2c(N)c(C=C3C=C(Br)C=CC3=O)c(=O)nc2s1	none
COc1ccccc1/C=C/C(=O)c1ccccc1	none
COC(=O)c1cc(NC(=O)Cc2cccs2)ccc1O	none
COC(=O)c1ccc(C2Nc3ccccc3-c3nnc(SCc4ccc(C)cc4)nc3O2)cc1 (centres undefined)	none
CC(C(=O)O)N1C(=O)/C(=C/c2ccc3c(c2)OCO3)SC1=S (centres undefined)	none
Cc1ccccc1NC(=O)Cc1cccs1	none
O=C(NCCc1ccccc1)c1ccccc1S(=O)O	none
CCOC(=O)C1(Cc2ccc(F)cc2)CCCN(C(=O)COC)C1 (centres undefined)	none
CC(C)c1nc(CNCc2ccc(OCC(O)CN3CCN(C)CC3)cc2)cs1 (centres undefined)	none
CC(=O)N=C1CC(=NS(=O)(=O)c2ccc(C)cc2)CC(=NC(C)=O)C1=O	none
CCC(C)Oc1ccc(/C=C2\C(=O)N(c3ccccc3)N=C2C)cc1Br (centres undefined)	none
CC(C)(C)c1nc2c(s1)-c1ccccc1C2	none
COc1c(I)cc(I)cc1/C=C1/C(=O)NN(c2ccc(Br)cc2)C1=O	ROC1-CUL1 inh 44
O=C(O)c1cccnc1SCc1c(F)c(F)c(F)c(F)c1F	none
COCC(=O)N1CCCC(C(=O)Nc2ccc(-c3cscn3)cc2)C1 (centres undefined)	none
C=CCN1C(=O)/C(=C\c2c(OCC)ccc3ccccc23)SC1=S	none
OCNc1nc2c3ccccc3nc(CCN3CCCCC3)n2n1	ROC1-CUL1 inh 46
CCOc1cc(C(c2c(C)[nH][nH]c2=O)c2c(C)[nH][nH]c2=O)cc(I)c1O	none
CN1C(=O)C(Cc2cc(Cl)ccc2O)=NC1=S	ROC1-CUL1 inh 27
CC(=O)N1CCC(Oc2ccc(Cl)cc2C(=O)N(C)C(C)c2ccncn2)CC1 (centres undefined)	none
COc1cccc(CN2CCCC3(CCN(C(=O)c4cnc(C)cn4)C3)C2)c1 (centres undefined)	none
CN(C)CC/C=C1/c2cc(Br)ccc2CSc2ccccc21	none
COc1ccc(-c2cnnc(N3CC[C@@H]4CCCC[C@H]4C3)n2)cc1	none
COc1cccc(-c2[nH]nc3c2C(c2ccc(C(C)(C)C)cc2)C(C#N)C(=N)O3)c1 (centres undefined)	none
CSc1nc2sc3c(c2c(=O)n1-c1ccccc1)CCCC3	none
Cc1cc(C)nc(NS(=O)(=O)c2ccc(NC(=O)c3ccc(Cl)cc3Cl)cc2)n1	none
O=C(CN1C(=O)S/C(=C\c2ccc3c(c2)OCO3)C1=O)c1ccccc1	none
Cc1cccc2c(CC(=O)Nc3cc(F)cc(F)c3)noc12	none
Cc1ccc(S(=O)(=O)CNC(=O)C2c3ccccc3C(=O)N2Cc2ccc(Cl)cc2)cc1 (centres undefined)	none
COc1ccc(/C=C2\C(=O)NN(c3cccc(Cl)c3)C2=O)cc1OC	none
COCCC(=O)NCc1cccnc1N1CCCCCCC1	none
O=C1NC(=Nc2ccc(F)cc2)S/C1=C\c1ccc(O)c(Br)c1	none
COc1cc(OC)c(C2c3c(n[nH]c3C)OC(=N)C2C#N)c(OC)c1 (centres undefined)	none
Clc1cc(Cl)c2[nH]c3c(c2c1)CCc1nonc1-3	none
COc1cccc(-c2nc3ccc(C(=O)N(C)Cc4c(C)n[nH]c4C)cc3o2)c1	none
CC1=NC(=S)C(C#N)=C(C(F)(F)F)C1	none
COC(=O)c1ccc([C@H]2Nc3ccc(S(=O)(=O)Nc4ccc(C)cc4)cc3[C@H]3C=CC[C@H]32)cc1	none
CN(C)CC1CSCCC1=O (centres undefined)	none
Nn1c(=S)[nH]nc(/C=C/c2ccco2)c1=O	ROC1-CUL1 inh 96
CN1C(=O)/C(=C/c2cc(Br)c(Sc3ccc(Cl)cc3)o2)C(=O)NC1=S	ROC1-CUL1 inh 48.1
CN(C(=O)c1ccco1)C(Cc1ccccc1Cl)C1CCN(Cc2cccc3cccnc23)CC1 (centres undefined)	none
Cc1ncc2c(c1-c1noc(CCc3ccc(=O)[nH]n3)n1)CCNC2	none
CCN(C)c1ccc(C=C2C(=O)N(C)C(=O)N(C)C2=O)cc1	none
Cc1cc(C)n2nc(C(=O)N3CCC4(CCCN(CC(C)(C)C)C4)C3)cc2n1 (centres undefined)	ROC1-CUL1 inh 29
O=C1N(c2ccccc2)N=C(c2ccccc2)C1(Br)Br	ROC1-CUL1 inh 60
CCN=C1CC=C(Br)C=C(C(=O)/C=C/c2ccc(N(C)C)cc2)C1=O	none
CCOc1ccc(NC(=S)NCCO)cc1	none
C=CCN1C(=O)NC(=O)/C(=C/c2ccccc2OCc2ccc(Cl)cc2Cl)C1=O	none
Cc1cc2c3c(c1)C1C=CCC1C(c1ccc(Br)cc1)N3CC1CC=CC21 (centres undefined)	none
CCN=C1CC=CC=C(C(=O)/C=C/c2ccccc2Br)C1=O	ROC1-CUL1 inh 36
O=c1c(SCc2ccccc2)c(SCc2ccccc2)cnn1-c1ccccc1	none
CC1CCC(C(C)C)C(OC(=O)C2CC=CCC2C(=O)OCC(=O)c2ccc(-c3ccccc3)cc2)C1 (centres undefined)	none
N#C/C(=N\Nc1c(Cl)cc(Cl)cc1Cl)C(=O)c1ccccc1	none
COc1cccc(C=C2C(=O)c3ccccc3C2=O)c1OC(C)C	none
COc1ccc(C(O)CN2CCc3cc(OC)c(OC)cc3C2c2cc(OC)c(OC)c(OC)c2)cc1 (centres undefined)	none
Cc1ccc(NC(=O)c2c(N)sc3c2CCCCC3)c(C)c1	ROC1-CUL1 inh 65
CCOc1cc[n+](CC)c(-c2ccccc2)n1	none
CN1/C(=C\C=C2/SC(=S)NC2=O)C(C)(C)c2ccccc21	ROC1-CUL1 inh 34
O=C1NN(c2ccc(I)cc2)C(=O)/C1=C\c1cc(Br)ccc1O	ROC1-CUL1 inh 29
O=c1cc(C(F)(F)F)nc(N2CCN(Cc3ccccc3)CC2)[nH]1	none
CCOc1cc(/C=C2\C(=O)NN(c3ccccc3)C2=O)cc(Cl)c1OCc1c(Cl)cccc1Cl	ROC1-CUL1 inh 86.0
CCc1cccc2c(/C=C3\C(=O)NC(=S)N(c4ccc(F)cc4)C3=O)cn(CC(N)=O)c12	none
CCOc1ccc(-c2nc(SCC(=O)c3ccccc3)n[nH]2)cc1	none
Cc1ccc(N=Cc2cc([N+](=O)[O-])cc(C)c2O)c(O)c1	none
CCc1ccc(S(=O)(=O)c2cnc(SCC(=O)Nc3ccc(OC)cc3OC)[nH]c2=O)cc1	none
CCC1CN(C(=O)C#Cc2ccccc2)Cc2ccc(Cl)cc2O1 (centres undefined)	none
Cc1ccc(CN(C(=O)c2sc3cccc(Cl)c3c2Cl)C2CCS(=O)(=O)C2)cc1 (centres undefined)	none
O=C1NN(c2ccccc2)C(=O)/C1=C/c1cc(Cl)ccc1OCCCOc1ccccc1	none
COc1ccc2c(c1)CCc1sc(NC(=O)c3ccc(Cl)cc3)nc1-2	none
Brc1c(OCCSc2ncccn2)ccc2ccccc12	none
O=C(/C=C/c1ccc(Cl)c(Cl)c1)NCCC1=CCCCC1	none
O=C(CSc1n[nH]c(-c2ccc(Br)cc2)n1)c1ccc([N+](=O)[O-])cc1	none
Cc1c(N2C(=O)/C(=C/c3ccc(Cl)cc3Cl)SC2=S)c(=O)n(-c2ccccc2)n1C	none
CC1=C(C#N)C(=O)N(CCc2ccccc2)C(=O)/C1=C/c1ccc(-c2ccc(S(N)(=O)=O)cc2)o1	ROC1-CUL1 inh 26
O=c1c(SCc2ccco2)c(SCc2ccco2)cnn1-c1ccccc1	ROC1-CUL1 inh 31.1
CCOc1ccc(CCN2C(=O)NC(=O)C3C2=NC(=O)C3(NC(=O)CC)C(F)(F)F)cc1OCC (centres undefined)	none
CC(=O)OC(C(=O)Nc1ccc(F)cc1)C(OC(C)=O)C(OC(C)=O)C(OC(C)=O)C(=O)Nc1ccc(F)cc1 (centres undefined)	none
COC(=O)c1ccc([C@@H]2Nc3c(OC)ccc(C)c3[C@@H]3C=CC[C@@H]32)cc1	none
CCCCCCCCCOc1ccc(C#CC(=O)O)cc1	ROC1-CUL1 inh 99
